Source: PubChem BioAssay AID624138 (Broad Institute, 2012)
Screen size: about 17,000 compounds; about 35 (0.2%) were called active.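 How the source made its calls: active means compounds whose four printed spots each show fluorescence over background unusually high for their array block, chance value under 7%; inactive means the rest.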 The entries come from a sample that favours actives as a whole.

Molecular target: Signal transducer and activator of transcription 3 (Homo sapiens) (UniProt P40763)
Sequence (P40763 whole entry, looked up): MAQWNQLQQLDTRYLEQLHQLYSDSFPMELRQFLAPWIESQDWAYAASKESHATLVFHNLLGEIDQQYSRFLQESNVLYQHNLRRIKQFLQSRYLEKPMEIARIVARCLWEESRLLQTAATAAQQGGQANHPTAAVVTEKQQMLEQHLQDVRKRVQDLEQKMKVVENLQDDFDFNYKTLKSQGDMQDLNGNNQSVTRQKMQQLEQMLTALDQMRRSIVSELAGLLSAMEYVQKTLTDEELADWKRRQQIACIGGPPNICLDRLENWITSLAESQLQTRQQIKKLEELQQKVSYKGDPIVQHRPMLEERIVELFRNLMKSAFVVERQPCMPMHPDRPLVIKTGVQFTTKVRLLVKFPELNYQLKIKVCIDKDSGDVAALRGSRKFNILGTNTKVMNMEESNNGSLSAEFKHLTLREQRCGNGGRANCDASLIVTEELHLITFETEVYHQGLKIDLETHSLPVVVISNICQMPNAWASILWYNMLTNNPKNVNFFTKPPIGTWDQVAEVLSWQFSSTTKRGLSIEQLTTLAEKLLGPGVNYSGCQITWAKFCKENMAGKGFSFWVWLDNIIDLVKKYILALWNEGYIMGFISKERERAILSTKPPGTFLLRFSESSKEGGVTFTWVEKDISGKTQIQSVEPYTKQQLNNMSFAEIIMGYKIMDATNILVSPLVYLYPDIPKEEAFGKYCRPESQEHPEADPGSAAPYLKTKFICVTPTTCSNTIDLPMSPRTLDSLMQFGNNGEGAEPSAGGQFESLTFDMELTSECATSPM
Test: STAT3 binders, primary screen, biochemical, small molecule microarray, single point, set 2 (AID 624138)
Conditions: His-STAT3 binding, anti-His fluorescence

outcome, inactive:
O=c1c(-c2ccc(O[C@@H]3O[C@H](CO)[C@@H](O)[C@H](O)[C@H]3O)cc2)coc2c([C@@H]3O[C@H](CO)[C@@H](O)[C@H](O)[C@H]3O)c(O)cc(O)c12
Cc1noc(C)c1NC(=O)N(C)C[C@@H]1Oc2ccc(NC(=O)Nc3ccc4c(c3)OCO4)cc2CC(=O)N([C@H](C)CO)C[C@H]1C
C[C@H]1CCCCO[C@@H](CN(C)C(=O)c2ccccc2)[C@@H](C)CN([C@@H](C)CO)C(=O)c2cc(NS(=O)(=O)c3cccs3)ccc2O1
Cc1ccc(Cn2c(NCc3nc4ccccc4n3C)nc3ccccc32)cc1
C=C1CCC(C)C(C)(CCC2=CC(OC)OC2=O)C/C=C\C=C\1C(=O)O (configuration not stated)
CO[C@H]1C(=O)c2c(O)c(CC=C(C)C)c(O)c(CC=C(C)C)c2O[C@@H]1c1ccc(O)cc1
C[C@H](CO)N1C[C@H](C)[C@@H](CN(C)S(=O)(=O)c2ccc(Cl)cc2)Oc2ccc(NS(=O)(=O)c3cccs3)cc2CC1=O
CCOC(=O)c1sc(NC(=S)Nc2ccc3c(c2)OCCO3)c(C(=O)OCC)c1C
O=C(NCc1ccccc1)C1=C[C@H](C2CC2)C[C@H](OCc2ccc(CO)cc2)O1
CC(C)NC(=O)Nc1ccc2c(c1)C(=O)N([C@H](C)CO)C[C@H](C)[C@H](CN(C)Cc1ccc(C(=O)O)cc1)OCCCC[C@@H](C)O2
COc1ccc(S(=O)(=O)Nc2ccc3c(c2)C(=O)N([C@H](C)CO)C[C@@H](C)[C@@H](CN(C)Cc2ccccc2)O3)cc1
COc1c(Br)cc2c(cc(C)n2-c2ccccc2)c1OCC(O)CNC(C)C (configuration not stated)
C[C@@H]1CN([C@@H](C)CO)C(=O)c2cc(NS(C)(=O)=O)ccc2O[C@@H]1CN(C)C(=O)Nc1ccc(F)cc1
Cc1cccc(-n2c(SCC(N)=O)nnc2-c2ccncc2)c1C
COCCCNC(=O)C(=O)c1cn(C)c2ccccc12
C[C@@H]1CN([C@@H](C)CO)C(=O)c2cc(N(C)C)ccc2O[C@@H](C)CCCCO[C@H]1CN(C)C(=O)CCCN(C)C
O=C(O)CCC(=O)Nc1ccc(-c2nc3ccccc3o2)cc1
C[C@@H]1CN([C@H](C)CO)C(=O)CCCn2cc(nn2)CO[C@H]1CN(C)S(=O)(=O)c1ccc(Oc2ccccc2)nc1
C[C@H](CO)N1C[C@H](C)[C@H](CN(C)S(=O)(=O)c2cn(C)cn2)Oc2ccc(N(C)C)cc2C1=O
Cc1ccc(S(=O)(=O)N(C)C[C@H]2Oc3ccc(NC(=O)CCC(F)(F)F)cc3C(=O)N([C@@H](C)CO)C[C@H]2C)cc1
CCOC(=O)c1ccc(COC(=O)c2cc(=O)[nH]c3ccccc23)o1
C[C@@H]1CCCCO[C@H](CN(C)C(=O)CCC(F)(F)F)[C@H](C)CN([C@H](C)CO)C(=O)c2cc(NS(C)(=O)=O)ccc2O1
COc1ccc(CN(C)C[C@H]2Oc3c(NC(=O)c4ccncc4)cccc3C(=O)N([C@H](C)CO)C[C@@H]2C)cc1
C=C1CCCC(C)(C(=O)OC)C1CC/C(C)=C/CCC1=CC(=O)OC1 (configuration not stated)
COCCCNC(=O)[C@@]1(Cc2ccccc2)COC(c2ccc(OCCCO)cc2)=N1
Cc1ccc(NC(=O)CSc2ncn[nH]2)c(C)c1
C[C@H](CO)N1C[C@H](C)[C@H](CN(C)C(=O)Nc2ccccc2)Oc2ccc(NC(=O)CCN3CCOCC3)cc2CC1=O
C[C@@H]1CCCCO[C@@H](CN(C)C(=O)NC2CCCCC2)[C@H](C)CN([C@H](C)CO)C(=O)c2cc(NS(=O)(=O)c3ccc(Cl)cc3)ccc2O1
C[C@H]1CN([C@@H](C)CO)C(=O)Cc2cc(NC(=O)Nc3ccc4c(c3)OCO4)ccc2O[C@H]1CN(C)CC1CC1
Cc1ccc(-n2c(SCC(=O)c3ccccc3)nnc2-c2ccncc2)cc1C
CC(C)(C)[C@H]1C=C(C(=O)NCc2ccccc2)O[C@@H](OCc2ccc(CO)cc2)C1
C[C@@H]1CCCCO[C@H](CN(C)C(=O)Nc2ccc3c(c2)OCO3)[C@@H](C)CN([C@@H](C)CO)C(=O)c2cc(NC(=O)CCC(F)(F)F)ccc2O1
O=C(c1cc2ccccc2oc1=O)N(Cc1ccc(F)cc1)Cc1ccco1
C=C1C(=C/C=C2\CCC[C@]3(C)[C@@H]([C@H](C)CCCC(C)(C)O)CC[C@@H]23)C[C@@H](O)C[C@@H]1O
C[C@H](CO)N1C[C@H](C)[C@H](CN(C)C)Oc2c(NS(=O)(=O)c3ccc(Cl)cc3)cccc2C1=O
C=CCn1c(SCc2nc3ccccc3[nH]2)nnc1-c1ccccc1
CC(C)NC(=O)N(C)C[C@H]1OCCCC[C@@H](C)Oc2ccc(NC(=O)Nc3cccc4ccccc34)cc2C(=O)N([C@H](C)CO)C[C@@H]1C
COc1ccc(CCNc2nc(C)cc(C)n2)cc1OC
Cc1nnc(SCc2cc(=O)[nH]c(N3CCN(Cc4ccccc4)CC3)n2)s1
COc1ccc(NC(=O)Nc2ccc3c(c2)C(=O)N([C@@H](C)CO)C[C@@H](C)[C@H](CN(C)S(=O)(=O)c2cccs2)O3)cc1
C[C@@H]1CN([C@@H](C)CO)C(=O)Cc2cc(NS(C)(=O)=O)ccc2O[C@@H]1CN(C)Cc1ccc2c(c1)OCO2
CN(C)c1nc(Nc2nc3ccccc3[nH]2)nc(N(C)C)n1
C[C@@H]1CN([C@@H](C)CO)C(=O)CCCn2cc(nn2)CO[C@H]1CN(C)Cc1cccc2c1OCCCO2
Cc1noc(C)c1NC(=O)Nc1ccc2c(c1)C(=O)N([C@@H](C)CO)C[C@@H](C)[C@H](CN(C)C)O2
CCO[C@@H]1OC(C(=O)N2CCOCC2)=C[C@H](C)[C@H]1CCCO
Cc1ccc(C(=O)C2C(=O)C(=O)N(Cc3cccnc3)C2c2ccc(Cl)c(Cl)c2)o1 (configuration not stated)
CC(C)NC(=O)Nc1ccc2c(c1)CC(=O)N([C@@H](C)CO)C[C@@H](C)[C@H](CN(C)Cc1ccc(C(F)(F)F)cc1)O2
COc1ccc(-c2cnc3c(-c4ccsc4)cnn3c2)cc1
COc1ccc(S(=O)(=O)N(C)C[C@@H]2Oc3c(NS(=O)(=O)c4ccccc4)cccc3C(=O)N([C@@H](C)CO)C[C@@H]2C)cc1
C[C@@H]1CCCCO[C@H](CN(C)C(=O)Nc2cccc3ccccc23)[C@@H](C)CN([C@H](C)CO)C(=O)c2cc(NS(=O)(=O)c3cccs3)ccc2O1
CC(C)NC(=O)Nc1ccc2c(c1)C(=O)N([C@H](C)CO)C[C@H](C)[C@@H](CN(C)C(=O)CCCN(C)C)OCCCC[C@@H](C)O2
COc1ccc(NC(=S)NCc2cc(C)n(C)n2)cc1OC
COc1ccc(OC)c(NC(=O)c2cnn(-c3ccccc3Cl)c2NC(=O)c2ccco2)c1
COC(=O)CCCCCCC(=O)Nc1ccc(C2OC(CSc3nc(-c4ccccc4)c(-c4ccccc4)o3)CC(c3ccc([N+](=O)[O-])cc3)O2)cc1 (configuration not stated)
O=C(CCc1nc(-c2ccccc2Cl)no1)Nc1ccc(Cl)c(Cl)c1
C[C@H](CO)N1C[C@H](C)[C@H](CN(C)Cc2ccc(C(=O)O)cc2)Oc2c(NC(=O)C3CCOCC3)cccc2C1=O
COc1ccc(-c2oc3cc(OC)ccc3c2C(=O)c2ccc(C#N)cc2)cc1
C=CCNC(=O)[C@H]1[C@@H]2C(=O)O[C@@H](c3ccccc3)[C@@H](c3ccccc3)N2[C@@H](c2ccccc2OCCO)[C@]12C(=O)N(C(=O)OCCOC)c1ccc(C#Cc3ccc(OC)cc3)cc12
C[C@@H]1CN([C@H](C)CO)C(=O)c2cccc(NS(=O)(=O)c3cn(C)cn3)c2O[C@@H]1CN(C)Cc1ccc(C(F)(F)F)cc1
COc1ccc(C#Cc2ccc3c(c2)[C@]2(C(=O)N3)[C@H](c3ccccc3OCCO)N3[C@H](c4ccccc4)[C@H](c4ccccc4)OC(=O)[C@H]3[C@@H]2C(=O)N2CCCCCCC2)cc1
O=[N+]([O-])c1ccccc1/C=C/CN1CCC(O)CC1
C[C@@H]1CN([C@H](C)CO)C(=O)c2cc(NC(=O)Nc3ccccc3)ccc2O[C@@H](C)CCCCO[C@@H]1CN(C)S(=O)(=O)c1ccc(F)cc1
Cc1noc(C)c1NC(=O)Nc1ccc2c(c1)C(=O)N([C@@H](C)CO)C[C@H](C)[C@@H](CN(C)C(=O)C1CCCCC1)OCCCC[C@@H](C)O2
C[C@H](CO)N1C[C@H](C)[C@@H](CN(C)S(=O)(=O)c2cccs2)Oc2ccc(NC(=O)Nc3cccc4ccccc34)cc2CC1=O
C[C@H](CO)N1C[C@H](C)[C@@H](CN(C)Cc2ccncc2)Oc2ccc(NC(=O)Nc3ccccc3)cc2C1=O
C[C@H](CO)N1C[C@H](C)[C@H](CN(C)C(=O)NC2CCCCC2)Oc2c(NC(=O)c3nc4ccccc4s3)cccc2C1=O
COc1ccc(S(=O)(=O)N2CCN(c3ccccn3)CC2)cc1N(C)S(=O)(=O)c1ccccc1
